The text below walks through data of PubChem BioAssay (Tox21).

Inconclusive results are not listed. Active and inactive are the calls of the source. Unless noted, calls follow the shape of the dose curve; as a rule, active = well fitted curve in the direction sought with a large enough effect in the repeat runs; inconclusive = weak or mixed curves; inactive = no such curve, though single readings can be large; an effect the other way counts as inactive or inconclusive.

Test [1] can be described thus: qHTS assay to identify small molecule antagonists of the thyroid receptor (TR) signaling pathway - cell viability counter screen (AID 743064). Also: nearly all actives have a fitted effect of over 50% in size. Also: potency is read from the fitted curve at half-maximal effect. The note with it: GH3.TRE-Luc viability, CellTiter-Fluor, 24 h; series mostly up to 70.3 µM. In outline:
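Fluorescence from CellTiter-Fluor, added after 23.5 h exposure at 37 °C, reported viability of GH3.TRE-Luc cells co-treated with compound and 1 nM T3. Measured in the same wells as the luciferase TR readout.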
A general note: Quantitative high-throughput screening tests each substance at several concentrations.

A short description of test [2]: qHTS assay to identify small molecule antagonists of the thyroid receptor (TR) signaling pathway (AID 743065). Also: nearly all actives have a fitted effect of over 55% in size. Also: potency is read from the fitted curve at half-maximal effect. The note with it: GH3.TRE-Luc, T3-stimulated luciferase inhibition, 23.5 h; series mostly up to 70.3 µM. In outline:
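Antagonism measured as loss of luciferase signal in GH3 cells stably carrying a TRE-luciferase reporter, co-treated with compound and T3 (1 nM final) for 23.5 h at 37 C. Viability was read in the same well by CellTiter-Fluor.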

The subject of test [3] is thyroid hormone receptor (rat, GH3 cells). Put plainly: qHTS assay to identify small molecule agonists of the thyroid receptor (TR) signaling pathway (AID 743066; calls by dose curve). The note with it: GH3.TRE-Luc cells, TR agonist luciferase, 24 h; series mostly up to 83.9 µM.
A short description of test [4]: qHTS assay to identify small molecule antagonists of the estrogen receptor alpha (ER-alpha) signaling pathway - cell viability counter screen (AID 743074; calls by dose curve;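 also: HEK293 cells carrying ER-alpha-UAS-bla reporter stimulated with 17beta-estradiol; nearly all actives have a fitted effect of over 45% in size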). Conditions: ERalpha-bla HEK293 viability, CellTiter-Glo luminescence, 18 h; series mostly up to 69.4 µM.
A short description of test [5]: qHTS assay to identify small molecule antagonists of the estrogen receptor alpha (ER-alpha) signaling pathway using the BG1 cell line - cell viability counter screen (AID 743081).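 Also: compound given together with 17beta-estradiol as the ER stimulus; nearly all actives have a fitted effect of over 45% in size.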 The note with it: BG1Luc4E2 viability, CellTiter-Fluor, 22 h; series mostly up to 70.3 µM.
Test [6] can be described thus: qHTS assay to identify small molecule that activate the aryl hydrocarbon receptor (AhR) signaling pathway - cell viability counter screen (AID 743086). Also: nearly all actives have a fitted effect of over 45% in size. Conditions: HepG2-AhR-luc viability, CellTiter-Fluor, 24 h; series mostly up to 70.3 µM. In outline: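 Cytotoxicity counter screen: CellTiter-Fluor signal (30 min, 37 C) in 4000 HepG2 cells/well carrying the DRE-luciferase reporter, following 24 h compound exposure at 37 C.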

Test [7] is described as follows: qHTS assay to identify small molecule antagonists of the peroxisome proliferator-activated receptor gamma (PPARg) signaling pathway - cell viability counter screen (AID 743194). Also: nearly all actives have a fitted effect of over 55% in size. The note with it: PPARg-bla HEK293H viability, CellTiter-Glo luminescence, 17 h, co-treated with 50 nM rosiglitazone; series mostly up to 62.6 µM. In outline: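 Viability was measured as CellTiter-Glo luminescence in GeneBLAzer PPARg UAS-bla HEK293H cells. These cells had been exposed 17 h at 37 C to compounds together with rosiglitazone at 50 nM final, with the beta-lactamase readout taken in the same wells.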

Test [8] can be described thus: qHTS assay for small molecule agonists of the antioxidant response element (ARE) signaling pathway (AID 743202; active = well fitted activation curve with a large enough effect in the signal ratio in the repeat runs, not every such curve was filed as active; the % refers to the signal ratio). The note with it: HepG2 ARE-bla reporter, beta-lactamase FRET, 16 h; series mostly up to 73.3 µM. In outline: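 After 16 hours of compound treatment at 37 C, HepG2 cells with a stably integrated ARE-driven beta-lactamase reporter were loaded 2 hours at room temperature with LiveBLAzer B/G FRET substrate and fluorescence intensity measured.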

Test [9] in a line: qHTS assay for small molecule agonists of the antioxidant response element (ARE) signaling pathway - cell viability counter screen (AID 743203; calls by dose curve; also: nearly all actives have a fitted effect of over 55% in size). Conditions: ARE-bla HepG2 viability, CellTiter-Glo luminescence, 16 h; series mostly up to 73.3 µM. In outline: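 Measured in the same wells as the beta-lactamase ARE reporter, this read-out is CellTiter-Glo luminescence from HepG2 ARE-bla cells given compounds for 16 hrs.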

A short description of test [10]: qHTS assay for small molecule activators of the heat shock response signaling pathway - cell viability counter screen (AID 743209). Also: nearly all actives have a fitted effect of over 50% in size. Conditions: HSE-bla HeLa viability, CellTiter-Glo luminescence, 5 h; series mostly up to 62.6 µM. In outline:
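Same-well multiplex: after 2.5 h room-temperature incubation with LiveBLAzer B/G substrate and fluorescence reading, CellTiter-Glo reagent was added to HSE-bla HeLa cells that had received compound for 5 h at 37 C; luminescence read after 30 min.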

The nature of test [11]: qHTS assay for small molecule activators of the heat shock response signaling pathway (AID 743210; active = well fitted activation curve with a large enough effect in the signal ratio in the repeat runs, with a control signal flat, not every such curve was filed as active; the % refers to the signal ratio). Conditions: HeLa HSE-bla reporter, beta-lactamase ratio, 5 h; series mostly up to 62.6 µM. In outline:
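Compound exposure lasted 5 h at 37 C in HeLa cells carrying a heat-shock-element-driven beta-lactamase reporter. Read-out: fluorescence intensity after 2.5 h room-temperature loading with LiveBLAzer B/G FRET substrate.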

For test [12], the target named is Estrogen receptor (Homo sapiens) (UniProt P03372). Nature of the test: qHTS assay to identify small molecule antagonists of the estrogen receptor alpha (ER-alpha) signaling pathway (AID 743069; active = well fitted curve in the direction sought with a large enough effect in the signal ratio in the repeat runs, not every such curve was filed as active; the % refers to the signal ratio). Conditions: HEK293 ER-alpha-UAS-bla, beta-lactamase ratio, antagonist mode; series mostly up to 69.4 µM. In outline:
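Antagonist mode: compounds in DMSO were co-added with 17beta-estradiol to ER-alpha-bla HEK293 cells (2% charcoal-stripped serum) and left 18 h at 37C. Reporter inhibition was measured as FRET fluorescence after 2 h LiveBLAzer substrate at room temperature.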

The target is the same in test [13]. Put plainly: qHTS assay to identify small molecule agonists of the estrogen receptor alpha (ER-alpha) signaling pathway (AID 743075; calls by dose curve;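 also: HEK293 GripTite cells with ER-alpha and UAS-driven beta-lactamase reporter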). The note with it: HEK293 ER-alpha-UAS-bla, beta-lactamase FRET ratio, 18 h; series mostly up to 70.1 µM.
For test [14] the target is unchanged. Nature of the test: qHTS assay to identify small molecule agonists of the estrogen receptor alpha (ER-alpha) signaling pathway using the BG1 cell line (AID 743079). Also: nearly all actives have a fitted effect of over 20% in size. Conditions: BG1Luc4E2 cells, ERE-luciferase agonist, 22 h; series mostly up to 70.3 µM.
The nature of test [15]: qHTS assay to identify small molecule antagonists of the estrogen receptor alpha (ER-alpha) signaling pathway using the BG1 cell line (AID 743080; calls by dose curve;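 also: BG1 cells stimulated with 17beta-estradiol alongside compound; nearly all actives have a fitted effect of over 25% in size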). The note with it: BG1Luc4E2 ERE-luciferase antagonist mode, luminescence; series mostly up to 70.3 µM. In outline:
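Endogenous full-length ER-alpha in BG1-Luc-4E2 cells drives a stably integrated 4×ERE luciferase gene; compounds were tested against 17beta-estradiol over 21.5 h, with luminescence and multiplexed viability fluorescence recorded.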

The target in another test is Aromatase (Homo sapiens) (UniProt P11511). Nature of the test: qHTS assay to identify aromatase inhibitors (AID 743083). Also: nearly all actives have a fitted effect of over 55% in size. Also: potency is read from the fitted curve at half-maximal effect. Conditions: MCF-7 aro ERE, testosterone-driven ERE luciferase, 24 h; series mostly up to 70.3 µM.
The nature of test [16]: qHTS assay to identify aromatase inhibitors - cell viability counter screen (AID 743084). The note with it: MCF-7 aro ERE viability, CellTiter-Fluor, 24 h; series mostly up to 70.3 µM.
Test [17] deals with Aryl hydrocarbon receptor (Homo sapiens) (UniProt P35869). Put plainly: qHTS assay to identify small molecule that activate the aryl hydrocarbon receptor (AhR) signaling pathway (AID 743085). Also: nearly all actives have a fitted effect of over 15% in size. Also: potency is read from the fitted curve at half-maximal effect.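 As to activation: HG2L7.5c1 human HepG2 liver cells with stably integrated DRE-driven firefly reporter.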 The note with it: HepG2 AhR-luc (HG2L7.5c1), luciferase, 24 h; series mostly up to 70.3 µM. In outline: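 Cell line HG2L7.5c1 (human hepatoma, 20× DRE-luc). Plated, 5 h 37C, compound/DMSO added, 24 h 37C. CellTiter-Fluor 30 min 37C → fluorescence; then ONE-Glo 30 min RT → luminescence.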

For test [18], the target named is Peroxisome proliferator-activated receptor gamma (Homo sapiens) (UniProt P37231). Put plainly: qHTS assay to identify small molecule agonists of the peroxisome proliferator-activated receptor gamma (PPARg) signaling pathway (AID 743094; active = well fitted activation curve with a large enough effect in the signal ratio in the repeat runs, not every such curve was filed as active; the % refers to the signal ratio). The note with it: HEK293H PPARg-UAS-bla, beta-lactamase FRET ratio, 17 h; series mostly up to 57 µM. In outline:
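Cell-based bla reporter, HEK293H background, PPARg-driven UAS. Pre-incubation 5 h, 37C, 5% CO2. Compound 17 h, 37C. Substrate 1 h RT; fluorescence.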

Test [19] shares this target. Nature of the test: qHTS assay to identify small molecule antagonists of the peroxisome proliferator-activated receptor gamma (PPARg) signaling pathway (AID 743191; calls by dose curve; also: nearly all actives have a fitted effect of over 30% in size). Conditions: HEK293H PPARg-UAS-bla, beta-lactamase ratio, antagonist, 17 h; series mostly up to 62.6 µM. In outline: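 Beta-lactamase reporter under UAS control in HEK293H PPARg-bla cells; compound treatment 17 h at 37C. Read-out: fluorescence intensity after 1 h room-temperature incubation with LiveBLAzer B/G FRET substrate.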

Chain of Peroxisome proliferator-activated receptor gamma (Homo sapiens) (P37231 whole entry, looked up): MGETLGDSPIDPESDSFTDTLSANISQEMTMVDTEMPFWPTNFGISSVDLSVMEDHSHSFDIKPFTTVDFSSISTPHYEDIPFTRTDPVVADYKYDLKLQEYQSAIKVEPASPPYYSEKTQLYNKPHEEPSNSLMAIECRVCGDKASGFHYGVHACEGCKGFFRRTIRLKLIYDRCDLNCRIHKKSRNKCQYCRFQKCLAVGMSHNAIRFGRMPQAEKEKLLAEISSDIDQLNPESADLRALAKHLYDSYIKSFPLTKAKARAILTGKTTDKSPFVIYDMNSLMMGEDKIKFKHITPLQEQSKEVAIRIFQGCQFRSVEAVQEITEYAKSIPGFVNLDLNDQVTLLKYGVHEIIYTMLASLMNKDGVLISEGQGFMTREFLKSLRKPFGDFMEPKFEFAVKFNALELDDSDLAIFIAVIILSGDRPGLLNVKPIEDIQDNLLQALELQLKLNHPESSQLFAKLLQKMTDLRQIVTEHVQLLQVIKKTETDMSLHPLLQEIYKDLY
Chain of Aryl hydrocarbon receptor (Homo sapiens) (P35869 whole entry, looked up): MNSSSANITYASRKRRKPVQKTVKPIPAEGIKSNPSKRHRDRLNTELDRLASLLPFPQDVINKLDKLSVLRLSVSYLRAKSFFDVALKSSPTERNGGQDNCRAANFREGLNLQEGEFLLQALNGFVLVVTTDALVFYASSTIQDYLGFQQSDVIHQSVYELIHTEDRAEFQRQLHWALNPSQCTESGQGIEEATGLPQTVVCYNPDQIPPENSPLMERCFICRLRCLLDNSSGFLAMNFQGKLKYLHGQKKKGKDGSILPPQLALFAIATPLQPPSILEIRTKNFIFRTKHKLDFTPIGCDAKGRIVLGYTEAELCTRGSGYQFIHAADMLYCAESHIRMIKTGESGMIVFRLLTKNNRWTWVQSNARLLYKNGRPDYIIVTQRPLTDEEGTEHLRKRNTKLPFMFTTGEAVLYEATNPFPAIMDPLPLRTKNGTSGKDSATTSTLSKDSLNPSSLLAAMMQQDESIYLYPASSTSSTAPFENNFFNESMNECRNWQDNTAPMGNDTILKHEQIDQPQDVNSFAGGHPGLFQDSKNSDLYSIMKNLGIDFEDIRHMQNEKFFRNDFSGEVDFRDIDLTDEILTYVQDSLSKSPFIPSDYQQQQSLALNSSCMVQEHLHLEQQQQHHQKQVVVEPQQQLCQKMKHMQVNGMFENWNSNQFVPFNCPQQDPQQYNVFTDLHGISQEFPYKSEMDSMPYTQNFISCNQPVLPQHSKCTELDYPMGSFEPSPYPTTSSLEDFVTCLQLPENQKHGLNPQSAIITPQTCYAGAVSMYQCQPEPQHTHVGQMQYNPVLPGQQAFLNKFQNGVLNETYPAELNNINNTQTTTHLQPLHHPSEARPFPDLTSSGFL
Chain of Estrogen receptor (Homo sapiens) (P03372 whole entry, looked up): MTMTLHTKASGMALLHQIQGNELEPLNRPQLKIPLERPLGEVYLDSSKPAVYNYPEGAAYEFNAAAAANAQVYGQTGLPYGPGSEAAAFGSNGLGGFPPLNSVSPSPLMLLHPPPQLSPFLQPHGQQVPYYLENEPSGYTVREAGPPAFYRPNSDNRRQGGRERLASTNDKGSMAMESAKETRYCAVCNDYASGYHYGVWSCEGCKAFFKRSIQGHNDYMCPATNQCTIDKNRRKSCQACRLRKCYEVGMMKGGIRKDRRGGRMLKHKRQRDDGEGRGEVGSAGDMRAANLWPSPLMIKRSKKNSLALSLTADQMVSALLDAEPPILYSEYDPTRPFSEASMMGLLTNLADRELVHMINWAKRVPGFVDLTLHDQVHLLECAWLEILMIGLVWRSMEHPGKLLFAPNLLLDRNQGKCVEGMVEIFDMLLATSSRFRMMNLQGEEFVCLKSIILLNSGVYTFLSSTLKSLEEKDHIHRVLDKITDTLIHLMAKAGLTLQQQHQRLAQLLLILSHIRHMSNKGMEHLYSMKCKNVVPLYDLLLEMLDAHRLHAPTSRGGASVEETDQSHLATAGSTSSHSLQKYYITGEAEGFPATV
Chain of Aromatase (Homo sapiens) (P11511 whole entry, looked up): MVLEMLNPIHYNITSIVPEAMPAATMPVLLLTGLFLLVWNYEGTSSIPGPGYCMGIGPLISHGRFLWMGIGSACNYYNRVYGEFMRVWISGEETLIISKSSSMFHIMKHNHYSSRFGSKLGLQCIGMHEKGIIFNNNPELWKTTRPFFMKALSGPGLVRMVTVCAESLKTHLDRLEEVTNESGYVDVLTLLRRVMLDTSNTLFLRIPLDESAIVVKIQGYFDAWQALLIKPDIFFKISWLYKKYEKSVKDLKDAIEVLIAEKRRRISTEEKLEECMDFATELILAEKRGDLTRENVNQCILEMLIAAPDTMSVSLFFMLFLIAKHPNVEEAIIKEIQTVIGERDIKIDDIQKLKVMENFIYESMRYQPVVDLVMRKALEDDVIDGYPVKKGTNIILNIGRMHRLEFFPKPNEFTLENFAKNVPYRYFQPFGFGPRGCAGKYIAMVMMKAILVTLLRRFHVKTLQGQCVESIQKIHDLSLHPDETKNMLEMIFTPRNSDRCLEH

With `CCCCC=O`, the Potency result in test [1], in test [2], in test [3], in [6], in test [7] and in test [8] was “inactive” each time. The result in [4], in test [5], in test [9], in test [10] and in [11] was inactive.
On to `CCCCCCCCN(C)CCCCCCCC`, for which the Potency result in test [1], in test [3], in test [12], in test [13], in test [14] and in test [15] was “inactive” each time. For the same compound, the Potency entry (with Aromatase (Homo sapiens); in test [16]; in test [17]; in [6]; in [8]) was “inactive” in each case. In addition, the compound was classed as inactive in test [4], in test [5], in test [18], in test [19], in [9] and in test [10]. Also, in test [11], the result was inactive.
In the case of `CC(C)CCCC(C)CCCC(C)CCCCC(C)CCCC(C)CCCC(C)C` (stereo not drawn), the Potency result (in test [1]; in test [2]; in test [3]; in the test with Aromatase (Homo sapiens); in test [16]; in test [6]) was “inactive” throughout. The Potency entry in test [7] and in test [8] was “inactive” throughout. In addition, the call in [4], in test [5], in test [9], in test [10] and in [11] was inactive.
With `CN(C)C(=O)C(CCN1CCC(O)(c2ccc(Cl)cc2)CC1)(c1ccccc1)c1ccccc1`, the Potency in [1] is 8.41 µM (active); in [2], 8.41 µM (active); in the test with Aromatase (Homo sapiens), 26.6 µM (active). Moreover, the Potency result in [13] and in test [17] was “inactive” throughout. Also, the call in [10] and in [11] was inactive.
In the case of `C=CCOc1nc(OCC=C)nc(OCC=C)n1`, the Potency result (in test [1]; in test [2]; in test [3]; with Aromatase (Homo sapiens); in test [16]; in [6]) was “inactive” each time. Also, the call in test [4], in [5], in test [18], in test [19], in [9] and in [10] was inactive. For the same compound, the outcome in [11] was inactive. Moreover, the Potency in [17] was 54.5 µM (active).
Take `Cc1nc(-c2ccc(OCC(C)C)c(C#N)c2)sc1C(=O)O`: the Potency result (in [1]; in [3]; in test [13]; with Aromatase (Homo sapiens); in test [16]; in [6]) was “inactive” each time. The Potency result in test [7] is “inactive”. For the same compound, the compound was classed as inactive in [5], in [18], in test [9], in [10] and in test [11]. Moreover, in test [17], the Potency is 0.0298 µM (active).
Turning to `Cc1nccn1CC1CCc2c(c3ccccc3n2C)C1=O` (stereo not drawn), the Potency entry in test [1], in test [3], in test [12], in [13], in [14] and in test [15] was “inactive” throughout. Moreover, the Potency result (with Aromatase (Homo sapiens); in test [16]; in test [17]; in test [6]; in test [7]; in test [8]) was “inactive” each time. In addition, the result in [4], in test [5], in test [19], in test [9], in test [10] and in test [11] was inactive.
Turning to `NC(=O)c1ncn([C@@H]2O[C@H](CO)[C@@H](O)[C@H]2O)c1N`, the Potency entry in test [1], in test [3], in [12], in test [13], in [14] and in [15] was “inactive” in each case. The Potency result (in the test with Aromatase (Homo sapiens); in [16]; in test [17]; in test [6]; in [7]; in test [8]) was “inactive” each time. Besides, the call in [4], in [5], in test [19], in test [9], in test [10] and in test [11] was inactive.
For `COc1cccc(Br)c1`, the Potency result in [1], in test [3], in [12], in test [13], in test [14] and in [15] was “inactive” throughout. For the same compound, the Potency entry (with Aromatase (Homo sapiens); in [16]; in test [17]; in [7]; in [8]) was “inactive” in each case. In addition, the compound was called inactive in test [4], in [5], in [18], in test [9], in test [10] and in test [11].
In the case of `CCCCCCOC(=O)c1ccccc1O`, the Potency entry (in test [1]; in test [3]; in test [12]; in test [13]; in test [15]; in the test with Aromatase (Homo sapiens)) was “inactive” throughout. Besides, the Potency entry in test [16], in test [17], in [6], in test [7] and in [8] was “inactive” each time. Further, the compound was called inactive in [4], in test [5], in test [18], in test [9], in test [10] and in test [11].
`C=CC(=O)N1CCOCC1`: the Potency result (in test [1]; in test [3]; with Aromatase (Homo sapiens); in test [16]; in [17]; in test [6]) was “inactive” each time. The Potency result in test [7] and in test [8] was “inactive” in each case. The result in test [4], in [5], in test [18], in test [19], in test [9] and in test [10] was inactive. Also, the outcome in test [11] was inactive.
For the compound `CN1[C@@H]2CC[C@H]1CC(NC(=O)n1c(=O)[nH]c3ccccc31)C2` (stereo partly drawn), the Potency result (in [1]; in [12]; in test [13]; in test [14]; in [15]; with Aromatase (Homo sapiens)) was “inactive” throughout. Besides, the Potency result in [16], in test [17], in [6] and in [7] was “inactive” in each case. Moreover, the compound was classed as inactive in test [4], in test [5], in test [18], in test [19], in test [9] and in test [10]. The outcome in [11] was inactive.
